An excerpt weighted towards active compounds, which were near 2.4% of everything screened.
D2 PAM-1: potentiates the human D2 dopamine receptor allosterically; AID 624464; actives 0.23% (n = 360,000); P14416; potentiation, % (concentration not given with the values); DiscoveRx D2 beta-arrestin cells, luminescence, 90 min; 100% = 57 uM dopamine signal; in the data active = potentiation above about 50%; inconclusive = mostly about 30% to 49%
Target sequence (P14416 whole entry, looked up): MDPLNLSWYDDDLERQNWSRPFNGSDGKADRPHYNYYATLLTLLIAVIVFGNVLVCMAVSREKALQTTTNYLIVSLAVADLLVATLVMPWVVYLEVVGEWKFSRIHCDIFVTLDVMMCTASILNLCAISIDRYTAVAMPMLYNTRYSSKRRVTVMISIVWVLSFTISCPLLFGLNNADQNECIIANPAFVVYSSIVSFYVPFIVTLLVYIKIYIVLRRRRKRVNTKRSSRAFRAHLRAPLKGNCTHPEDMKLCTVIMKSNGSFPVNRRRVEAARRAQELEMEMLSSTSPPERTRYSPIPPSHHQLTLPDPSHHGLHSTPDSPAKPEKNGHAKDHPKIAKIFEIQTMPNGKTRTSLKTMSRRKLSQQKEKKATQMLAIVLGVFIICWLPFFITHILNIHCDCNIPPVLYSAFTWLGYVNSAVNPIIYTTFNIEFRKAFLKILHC
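D2 cells co-treated with compound plus 50 nM dopamine (EC20) for 90 min at 37 deg C to detect potentiation. Beta-arrestin recruitment was read as enzyme-fragment luminescence after 1 h at ambient temperature. Full response was set by 57 uM dopamine.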
D2 ag-1: agonists of human D2 dopamine receptor. HEK293 T-REx D2 cells, calcium flux agonist mode. actives 0.53% (n = 340,000). activation, % at 2 µM. P14416;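 active = activation over 3 SD above normal in the single-dose calcium agonist read, cut at about 30% in these data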; note: 0% is about no effect
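Tetracycline-induced HEK293 T-REx cells with force-coupled D2 receptor, plated overnight at 30 C, loaded with no-wash calcium dye. After a 10 s baseline, compound was pin-added and calcium flux read kinetically for 180 s; calcium rises flagged agonists.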
D2 PAM-2: positive allosteric modulators of human D2 dopamine receptor; potentiation, % at 10 µM; P14416; actives 0.34% (n = 340,000); AID 485347; HEK293 T-REx D2, calcium flux, EC20 dopamine potentiation;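 active = potentiation over 3 SD above the plate norm, cut at about 30% in these data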; note: 0% is about no effect
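Potentiation of an EC20 dopamine calcium response is measured in a force-coupled, tetracycline-inducible Hek293 Trex D2 line. Compound-only kinetic reads over 180 s flag agonists before dopamine addition.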
D2 ag-2: human D2 receptor agonism in beta-arrestin assay; P14416; DiscoveRx PathHunter D2 beta-arrestin, luminescence, 90 min; 100% = 57 uM dopamine signal; activation, % (concentration not given with the values); actives 0.084% (n = 360,000); AID 624465; in the data active = activation above about 40%; inconclusive = between about 15% and that limit
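DiscoveRx PathHunter D2 beta-arrestin cells (2,100/well) attached overnight, then compound-stimulated 90 min at 37 C in HBSS/10 mM HEPES/0.1% Tween-20 buffer; beta-galactosidase complementation read by luminescence after 1 h at ambient temperature. Dopamine 57 uM final (EC100) as control.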
D2 antagonist: antagonizes the human D2 dopamine receptor. P14416. HEK293 TREx D2 cells, calcium flux, dopamine EC80. inhibition, % at 10 µM. actives 2% (n = 340,000). AID 485344; in the data active = inhibition above about 30%; inactive = below that, where a call was filed; note: 0% is about no effect
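In this primary screen, negative modulation is detected by tracking calcium flux after an EC80 dopamine challenge in inducible HEK293 T-REx D2 cells preexposed to test compound for 180 s.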
D3 arrestin ag: activates human D3 dopamine receptor beta-arrestin recruitment. shares compounds with D2 ag-1. DiscoveRx D3 beta-arrestin cells, luminescence, 90 min. Potency, µM (series often up to 76.9 µM), for inactives: at the top dose activation, actives largely listed as activators. actives 4% (n = 2,300). AID 720506;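 note: potency is the fitted concentration of half-maximal effect; 100% = dopamine control response; nearly all actives have a fitted effect of over 70% in size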
D2 ag-3: counter-screen for D3 agonists: human D2 dopamine receptor agonism. shares compounds with D2 ag-1. actives 5.9% (n = 2,300). DiscoveRx PathHunter D2 beta-arrestin, luminescence, 90 min; response scale: percent relative to full dopamine signal. Potency, µM (series often up to 76.9 µM), for the others: top-dose activation, actives largely listed as activators; note: potency is the fitted concentration of half-maximal effect; % of control where 0% means no effect; nearly all actives have a fitted effect of over 70% in size
* hit, by the source's call; u = inconclusive; x = no result given; ! = not active in a repeat. Unless noted, calls come from the whole dose curve; as a rule, active = well fitted activation curve with a large enough effect; inconclusive = small, poorly fitted or top-dose-only effect; inactive = flat fitted curve, though single readings scatter.

SMILES | D2 PAM-1 | D2 ag-1 | D2 PAM-2 | D2 ag-2 | D2 antagonist | D3 arrestin ag | D2 ag-3
CS(=O)(=O)N1CCN(c2cnn(-c3ccccc3)c(=O)c2Cl)CC1 | -2.1 | -0.3 | 14.0 | 1.3 | 8.4 | x | x
CCOC(=O)CSc1nc2cc3c(cc2c(=O)n1CCCCCC(=O)NCc1ccc(OC)cc1)OCO3 | x | 0.2 | 11.2 | x | x | x | x
Cc1cc(C(=O)NNC(=O)c2ccc(C(F)(F)F)cc2)no1 | -5.6 | 0.8 | 1.1 | -1.4 | 18.6 | -5.9% | -6.1%
COc1ccc(NS(=O)(=O)c2cccc(C(=O)N3CCC3)c2)cc1 | -7.0 | 16.3 | -5.3 | -3.9 | -32.7 | 4.0% | -5.0%
CCN(CC(=O)NCc1ccc(F)cc1)C(=O)/C=C/c1ccc(OC)cc1 | -2.2 | 0.5 | 2.2 | 1.5 | -9.4 | x | x
CC1CCC(NCCNC(=O)c2ccco2)CC1 (stereo not given) | -15.4 | 68.0* | -22.0 | -5.1 | 14.2 | -18.3% | -6.6%
COc1cccc(CNC(=O)C2CCCN(c3nnc(-n4c(C)ccc4C)s3)C2)c1OC (stereo not given) | x | -1.0 | -10.0 | x | x | x | x
CC(=O)c1ccc(N2CCN(C(=O)C3CCCN(S(=O)(=O)c4cnc[nH]4)C3)CC2)cc1 (stereo not given) | -6.1 | 1.1 | 5.6 | -2.2 | 32.4* | -3.4% | -7.4%
CCOC(=O)N1CCC(NCCNC(=O)c2ccccc2)CC1 | -13.1 | 66.0*! | -13.0 | 7.4 | 50.7* | -1.9% | 7.4%
CCOc1ccc(/C=N/NC(=O)c2cc(-c3ccccc3)nc3ccccc23)cc1O | -9.5 | x | x | -4.5 | x | 1.2% | 6.8%
CCOC(=O)c1c(NC(=S)NCc2ccccc2)sc2c1CCN(C(=O)OCC)C2 | -3.9 | -0.1 | 5.9 | -8.0 | 17.9 | x | x
O=c1c2cnn(-c3ccccc3)c2ncn1CCc1ccccc1 | 9.1 | 64.7* | -19.2 | -0.4 | 5.5 | -2.8% | -1.5%
Oc1ccccc1C=NCC(O)c1ccccc1 (stereo not given) | 11.1 | 3.9 | 0.9 | -1.4 | -21.3 | 11.6% | 6.1%
CC(OC(=O)CNC(=O)c1ccc(Br)cc1)C(=O)NC1CCCCC1C (stereo not given) | -11.0 | 0.0 | -7.2 | -5.4 | 2.7 | -0.7% | 0.4%
CC(=O)CCc1ccc(OCC(O)CNCCOc2ccc(C)cc2)cc1 (stereo not given) | -7.4 | 66.0* | -26.2 | 5.9 | 61.0* | u | u
CCC/C(=C1/c2ccccc2C(=O)N1c1ccccc1)c1ccc2c(c1)OCO2 | -1.3 | -1.2 | -0.6 | 3.3 | -10.6 | -10.4% | -3.1%
CN(c1ccccc1)S(=O)(=O)c1ccc(NC(=O)c2cc(=O)c3ccccc3o2)cc1 | x | 0.9 | x | x | x | x | x
CC(O)CNCCOc1ccccc1-c1ccccc1 (stereo not given) | -11.7 | 57.9* | -24.0 | 1.8 | 57.8* | -9.9% | 11.8%
Cc1c(OCc2nn[nH]n2)ccc2c(-c3ccccc3)cc(=O)oc12 | -1.8 | 0.3 | 11.0 | -2.1 | -6.8 | x | x
Clc1cccc(-n2ncc3c(NCCC4=CCCCC4)ncnc32)c1 | x | 0.0 | -3.1 | x | x | x | x
CCCN(CCC)CCNC(=O)c1cc2c(-c3ccccc3F)nn(C)c2s1 | u | 42.6* | -15.5 | 66.7* | 41.5* | -3.0% | u
COc1ccc(OC)c(NC(=O)C2CCCN(S(=O)(=O)c3c(C)noc3C)C2)c1 (stereo not given) | -4.3 | -0.3 | -14.7 | -0.5 | 43.7* | 13.9% | 6.0%
Cc1ccc(CN2CCN(c3ccccc3)CC2)o1 | 2.3 | 49.3* | -11.1 | u | 69.9* | 24.0% | u
CN(C)c1ccc(NC(=O)C(=O)NCCOc2ccccc2)cc1 | 20.2 | 33.9* | -11.1 | 5.1 | 16.1 | u | 21.9%
Cc1ccc(CNC(=O)CCn2cnc3ccccc3c2=O)cc1 | x | -0.1 | -9.4 | x | x | x | x
Cc1ccccc1[C@@H](NC(=O)OC(C)(C)C)C(=O)OC(C)(C)C | -6.1 | -1.2 | 4.9 | -3.9 | -6.6 | -12.2% | 2.0%

Screens (PubChem BioAssay)
